These results are taken from PMC7862700, “An all-to-all approach to the identification of sequence-specific readers for epigenetic DNA modifications on cytosine”.

Test in all cases: DAPPL (digital affinity profiling via proximity ligation, sequencing); 10 mM Tris-HCl pH 7.5, 50 mM NaCl, 1 mM DTT, 4% glycerol, room temperature, 30 min; GST-TFs on glutathione beads, 16-mer random dsDNA library, 0.1% formaldehyde crosslink after washing; high values mean tight binding
One test addresses T1, FEV (Homo sapiens, UniProt Q99581 1-238).
T1 sequence: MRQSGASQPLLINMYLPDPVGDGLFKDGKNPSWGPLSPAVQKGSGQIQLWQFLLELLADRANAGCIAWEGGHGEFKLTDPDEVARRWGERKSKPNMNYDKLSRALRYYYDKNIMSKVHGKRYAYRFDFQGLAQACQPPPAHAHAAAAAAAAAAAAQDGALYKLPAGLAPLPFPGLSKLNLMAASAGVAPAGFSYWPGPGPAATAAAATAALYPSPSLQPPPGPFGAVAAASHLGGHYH
The following applies: protein: recombinant; tags: N-terminal GST; dsDNA, one strand shown. The method in brief:
(§1)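 Binding signal is each hexamer's read frequency for a factor divided by its frequency in the tag-only sample. The factors were GST-fused human transcription factors from yeast, captured on glutathione beads, DNA-barcoded and pooled with that sample. Pools were incubated with 200 nmole of a random double-stranded 16-mer DNA library in Tris/NaCl/DTT/glycerol buffer at room temperature for 30 min, then washed, crosslinked with 0.1% formaldehyde, proximity-ligated with BsaI/T4 ligase (1 h, 37 °C), PCR-amplified and sequenced on an Illumina NextSeq500.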

Another test concerns the target ETV5 (Homo sapiens, UniProt P41161 1-510). As to conditions: protein: recombinant; tags: N-terminal GST; dsDNA, one strand shown. The method in brief: as §1
Another test concerns the target HSF1 (Homo sapiens, UniProt Q00613 1-529). As to conditions: protein: recombinant; tags: N-terminal GST; chain copies: 3; dsDNA, one strand shown. The method in brief:
as §1

In the next test the target is T2, SPIC (Homo sapiens, UniProt Q8N5J4 1-248).
T2 sequence: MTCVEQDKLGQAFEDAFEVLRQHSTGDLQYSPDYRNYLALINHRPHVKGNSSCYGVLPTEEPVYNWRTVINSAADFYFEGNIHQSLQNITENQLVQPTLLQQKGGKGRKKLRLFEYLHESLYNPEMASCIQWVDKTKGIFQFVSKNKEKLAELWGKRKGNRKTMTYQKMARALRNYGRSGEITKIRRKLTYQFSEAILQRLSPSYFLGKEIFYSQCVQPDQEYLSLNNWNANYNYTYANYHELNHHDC
As to conditions: protein: recombinant; tags: N-terminal GST; dsDNA, one strand shown. The method in brief:
as §1

For a further test, the target named is ELF4 (Homo sapiens, UniProt Q99607 1-663). As to conditions: protein: recombinant; tags: N-terminal GST; dsDNA, one strand shown. In outline:
as §1

A further test deals with T3, ELK4 (Homo sapiens, UniProt P28324-2 1-405).
T3 sequence: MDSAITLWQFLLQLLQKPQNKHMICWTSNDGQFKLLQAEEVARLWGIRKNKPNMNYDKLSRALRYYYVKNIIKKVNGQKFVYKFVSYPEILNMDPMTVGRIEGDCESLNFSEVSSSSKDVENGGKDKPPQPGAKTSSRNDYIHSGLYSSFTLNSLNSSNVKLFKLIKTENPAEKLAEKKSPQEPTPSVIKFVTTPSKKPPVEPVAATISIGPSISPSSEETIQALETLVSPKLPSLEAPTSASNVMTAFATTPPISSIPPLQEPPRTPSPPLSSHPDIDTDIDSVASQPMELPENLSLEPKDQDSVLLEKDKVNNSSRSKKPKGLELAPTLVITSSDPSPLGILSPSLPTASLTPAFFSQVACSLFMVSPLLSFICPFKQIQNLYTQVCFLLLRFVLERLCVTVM
As to conditions: protein: recombinant; tags: N-terminal GST; dsDNA, one strand shown. The method in brief: as §1

Another test has as its target T4, ETV2 (Homo sapiens, UniProt O00321 1-342).
T4 sequence: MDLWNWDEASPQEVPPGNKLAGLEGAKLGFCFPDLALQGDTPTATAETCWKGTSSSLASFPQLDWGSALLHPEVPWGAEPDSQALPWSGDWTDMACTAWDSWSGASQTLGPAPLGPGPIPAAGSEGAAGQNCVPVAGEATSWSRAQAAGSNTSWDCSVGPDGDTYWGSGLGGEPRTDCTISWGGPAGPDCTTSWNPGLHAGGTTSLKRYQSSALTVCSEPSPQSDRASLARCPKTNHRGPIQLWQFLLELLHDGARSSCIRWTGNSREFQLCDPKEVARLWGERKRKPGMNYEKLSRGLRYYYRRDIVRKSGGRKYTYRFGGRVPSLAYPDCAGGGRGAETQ
The following applies: protein: recombinant; tags: N-terminal GST; dsDNA, one strand shown. In outline: as §1

The target in another test is T5, ELF3 (Homo sapiens, UniProt P78545 1-371).
T5 sequence: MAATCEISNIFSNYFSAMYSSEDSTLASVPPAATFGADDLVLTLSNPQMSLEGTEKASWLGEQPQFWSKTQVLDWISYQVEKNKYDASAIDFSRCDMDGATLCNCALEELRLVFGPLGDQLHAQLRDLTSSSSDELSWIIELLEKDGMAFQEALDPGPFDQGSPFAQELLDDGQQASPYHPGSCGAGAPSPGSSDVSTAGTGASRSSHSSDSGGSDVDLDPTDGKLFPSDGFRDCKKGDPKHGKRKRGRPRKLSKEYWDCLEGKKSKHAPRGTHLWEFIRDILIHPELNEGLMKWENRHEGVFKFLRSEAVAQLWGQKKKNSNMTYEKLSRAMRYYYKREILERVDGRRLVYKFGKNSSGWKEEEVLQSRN
As to conditions: protein: recombinant; tags: N-terminal GST; dsDNA, one strand shown. The method in brief: as §1

The target of the next test is CRX (Homo sapiens, UniProt O43186 1-299). As to conditions: protein: recombinant; tags: N-terminal GST; dsDNA, one strand shown. In outline: as §1
Chain of CRX (O43186 whole entry): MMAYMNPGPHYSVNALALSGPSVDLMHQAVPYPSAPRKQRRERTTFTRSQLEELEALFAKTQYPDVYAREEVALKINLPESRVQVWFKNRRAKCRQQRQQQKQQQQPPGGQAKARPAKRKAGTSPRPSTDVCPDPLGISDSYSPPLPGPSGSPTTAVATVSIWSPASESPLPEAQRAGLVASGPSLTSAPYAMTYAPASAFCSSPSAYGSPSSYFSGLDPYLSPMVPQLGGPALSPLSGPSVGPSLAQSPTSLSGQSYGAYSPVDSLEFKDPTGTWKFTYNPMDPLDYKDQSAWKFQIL
For another test, the target named is ETV1 (Homo sapiens, UniProt P50549 1-477). The following applies: protein: recombinant; tags: N-terminal GST; dsDNA, one strand shown. In outline: as §1
Chain of ETV1 (P50549 whole entry): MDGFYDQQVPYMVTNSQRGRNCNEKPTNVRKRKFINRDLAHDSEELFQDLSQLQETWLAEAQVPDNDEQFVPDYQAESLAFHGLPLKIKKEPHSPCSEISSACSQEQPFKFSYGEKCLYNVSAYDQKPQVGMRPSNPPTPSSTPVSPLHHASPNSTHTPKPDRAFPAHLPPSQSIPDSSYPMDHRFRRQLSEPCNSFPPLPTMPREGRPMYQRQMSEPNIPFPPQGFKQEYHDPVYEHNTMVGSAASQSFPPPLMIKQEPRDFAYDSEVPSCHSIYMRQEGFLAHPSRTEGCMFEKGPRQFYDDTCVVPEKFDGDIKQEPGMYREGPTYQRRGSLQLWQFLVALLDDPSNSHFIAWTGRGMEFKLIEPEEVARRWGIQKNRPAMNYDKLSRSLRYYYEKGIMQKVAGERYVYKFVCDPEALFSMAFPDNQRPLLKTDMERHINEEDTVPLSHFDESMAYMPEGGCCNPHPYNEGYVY

Chain of HSF1 (Q00613 whole entry): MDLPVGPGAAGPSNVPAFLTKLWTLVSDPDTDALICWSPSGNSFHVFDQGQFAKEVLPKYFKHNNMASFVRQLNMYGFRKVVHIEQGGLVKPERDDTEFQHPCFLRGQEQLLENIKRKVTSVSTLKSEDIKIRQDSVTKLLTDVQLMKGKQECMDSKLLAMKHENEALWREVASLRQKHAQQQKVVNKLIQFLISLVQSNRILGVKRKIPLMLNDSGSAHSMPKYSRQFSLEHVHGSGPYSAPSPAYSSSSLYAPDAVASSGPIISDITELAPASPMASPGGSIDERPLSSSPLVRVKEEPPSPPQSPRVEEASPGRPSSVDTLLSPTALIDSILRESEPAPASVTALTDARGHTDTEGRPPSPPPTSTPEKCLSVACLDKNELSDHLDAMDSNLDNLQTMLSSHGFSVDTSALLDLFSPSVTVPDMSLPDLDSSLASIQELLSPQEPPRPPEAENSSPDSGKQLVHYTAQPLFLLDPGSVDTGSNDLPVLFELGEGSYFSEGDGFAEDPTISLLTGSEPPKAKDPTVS
Chain of ELF4 (Q99607 whole entry): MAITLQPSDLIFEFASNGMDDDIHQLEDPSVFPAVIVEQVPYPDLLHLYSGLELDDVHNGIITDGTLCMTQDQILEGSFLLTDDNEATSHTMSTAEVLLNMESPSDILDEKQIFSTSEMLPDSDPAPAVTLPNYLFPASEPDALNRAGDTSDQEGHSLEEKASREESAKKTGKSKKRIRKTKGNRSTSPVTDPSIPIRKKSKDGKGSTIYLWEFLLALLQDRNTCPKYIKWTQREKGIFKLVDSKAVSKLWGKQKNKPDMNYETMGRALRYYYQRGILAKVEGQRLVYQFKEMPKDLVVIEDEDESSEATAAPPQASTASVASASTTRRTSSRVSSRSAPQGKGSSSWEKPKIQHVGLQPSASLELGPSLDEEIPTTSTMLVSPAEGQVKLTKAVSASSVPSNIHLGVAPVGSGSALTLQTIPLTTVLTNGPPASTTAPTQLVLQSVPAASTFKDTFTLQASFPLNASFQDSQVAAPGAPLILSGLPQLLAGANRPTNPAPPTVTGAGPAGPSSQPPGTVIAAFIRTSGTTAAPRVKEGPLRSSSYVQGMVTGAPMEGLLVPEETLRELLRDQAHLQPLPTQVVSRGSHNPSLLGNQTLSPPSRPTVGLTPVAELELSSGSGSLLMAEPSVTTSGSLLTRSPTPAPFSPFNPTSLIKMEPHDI
Chain of ETV5 (P41161 whole entry): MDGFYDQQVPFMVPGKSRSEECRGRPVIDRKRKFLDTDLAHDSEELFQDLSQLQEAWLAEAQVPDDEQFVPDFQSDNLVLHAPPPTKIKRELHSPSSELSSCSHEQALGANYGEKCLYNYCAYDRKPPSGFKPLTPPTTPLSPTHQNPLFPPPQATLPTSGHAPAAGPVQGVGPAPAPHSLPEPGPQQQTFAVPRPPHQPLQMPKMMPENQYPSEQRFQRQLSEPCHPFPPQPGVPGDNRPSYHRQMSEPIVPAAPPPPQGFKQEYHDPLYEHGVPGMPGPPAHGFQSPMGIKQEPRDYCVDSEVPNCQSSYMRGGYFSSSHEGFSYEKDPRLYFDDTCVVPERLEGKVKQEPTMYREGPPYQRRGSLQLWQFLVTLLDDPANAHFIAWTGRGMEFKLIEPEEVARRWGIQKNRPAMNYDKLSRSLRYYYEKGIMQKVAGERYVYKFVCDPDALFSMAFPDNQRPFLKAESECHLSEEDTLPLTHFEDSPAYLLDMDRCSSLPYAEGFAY

As to ATAGTA, the binding signal was 1.16 fold enrichment (6-mer frequency, TF over GST control) with FEV; 1.18 fold enrichment (6-mer frequency, TF over GST control) with ETV5; 1.16 fold enrichment (6-mer frequency, TF over GST control) with HSF1; 1.29 fold enrichment (6-mer frequency, TF over GST control) in the test with SPIC; 1.16 fold enrichment (6-mer frequency, TF over GST control) with ELF4; 1.24 fold enrichment (6-mer frequency, TF over GST control) with ELK4. Besides, the binding signal with ETV2 was 1.34 fold enrichment (6-mer frequency, TF over GST control); in the test with ELF3, 1.2 fold enrichment (6-mer frequency, TF over GST control); with CRX it was 1.24 fold enrichment (6-mer frequency, TF over GST control); with ETV1 it was 1.13 fold enrichment (6-mer frequency, TF over GST control).
On to TTAAAA, for which the binding signal with FEV was 1.16 fold enrichment (6-mer frequency, TF over GST control); with ETV5, 1.14 fold enrichment (6-mer frequency, TF over GST control); in the test with HSF1, 1.87 fold enrichment (6-mer frequency, TF over GST control); with SPIC, 1.28 fold enrichment (6-mer frequency, TF over GST control); with ELF4 it was 1.19 fold enrichment (6-mer frequency, TF over GST control); with ELK4, 1.27 fold enrichment (6-mer frequency, TF over GST control). Also, the binding signal in the test with ETV2 was 1.25 fold enrichment (6-mer frequency, TF over GST control); in the test with ELF3 it was 1.24 fold enrichment (6-mer frequency, TF over GST control); in the test with CRX, 2.69 fold enrichment (6-mer frequency, TF over GST control); in the test with ETV1 it was 1.22 fold enrichment (6-mer frequency, TF over GST control).
For TTTATG, the binding signal is 1.26 fold enrichment (6-mer frequency, TF over GST control) with FEV; 1.36 fold enrichment (6-mer frequency, TF over GST control) with ETV5; 1.37 fold enrichment (6-mer frequency, TF over GST control) with HSF1; 1.5 fold enrichment (6-mer frequency, TF over GST control) with SPIC; 1.21 fold enrichment (6-mer frequency, TF over GST control) with ELF4; 1.16 fold enrichment (6-mer frequency, TF over GST control) with ELK4. The binding signal with ETV2 was 1.34 fold enrichment (6-mer frequency, TF over GST control); with ELF3, 1.37 fold enrichment (6-mer frequency, TF over GST control); with CRX, 1.74 fold enrichment (6-mer frequency, TF over GST control); with ETV1, 1.32 fold enrichment (6-mer frequency, TF over GST control).
In the case of ATCCGG, the binding signal in the test with FEV was 4.68 fold enrichment (6-mer frequency, TF over GST control); in the test with ETV5 it was 2.87 fold enrichment (6-mer frequency, TF over GST control); with HSF1, 1.31 fold enrichment (6-mer frequency, TF over GST control); in the test with SPIC it was 2.35 fold enrichment (6-mer frequency, TF over GST control); in the test with ELF4 it was 2.17 fold enrichment (6-mer frequency, TF over GST control); with ELK4, 2.1 fold enrichment (6-mer frequency, TF over GST control). Also, the binding signal was 2.6 fold enrichment (6-mer frequency, TF over GST control) with ETV2; 2.31 fold enrichment (6-mer frequency, TF over GST control) with ELF3; 1.48 fold enrichment (6-mer frequency, TF over GST control) in the test with CRX; 2.66 fold enrichment (6-mer frequency, TF over GST control) in the test with ETV1.
Regarding CTACAC, the binding signal in the test with FEV is 1.27 fold enrichment (6-mer frequency, TF over GST control); in the test with ETV5, 1.26 fold enrichment (6-mer frequency, TF over GST control); with HSF1, 1.11 fold enrichment (6-mer frequency, TF over GST control); with SPIC, 1.32 fold enrichment (6-mer frequency, TF over GST control); with ELF4, 1.17 fold enrichment (6-mer frequency, TF over GST control); in the test with ELK4, 1.23 fold enrichment (6-mer frequency, TF over GST control). The binding signal with ETV2 was 1.19 fold enrichment (6-mer frequency, TF over GST control); in the test with ELF3 it was 1.39 fold enrichment (6-mer frequency, TF over GST control); in the test with CRX, 1.05 fold enrichment (6-mer frequency, TF over GST control); in the test with ETV1 it was 1.28 fold enrichment (6-mer frequency, TF over GST control).
TAACAT: the binding signal with FEV was 1.32 fold enrichment (6-mer frequency, TF over GST control); with ETV5, 1.36 fold enrichment (6-mer frequency, TF over GST control); with HSF1, 1.29 fold enrichment (6-mer frequency, TF over GST control); in the test with SPIC it was 1.46 fold enrichment (6-mer frequency, TF over GST control); with ELF4 it was 1.37 fold enrichment (6-mer frequency, TF over GST control); with ELK4 it was 1.29 fold enrichment (6-mer frequency, TF over GST control). Also, the binding signal is 1.39 fold enrichment (6-mer frequency, TF over GST control) with ETV2; 1.5 fold enrichment (6-mer frequency, TF over GST control) in the test with ELF3; 1.57 fold enrichment (6-mer frequency, TF over GST control) with CRX; 1.37 fold enrichment (6-mer frequency, TF over GST control) in the test with ETV1.
On to TTCCAC, for which the binding signal was 1.37 fold enrichment (6-mer frequency, TF over GST control) with FEV; 1.41 fold enrichment (6-mer frequency, TF over GST control) in the test with ETV5; 1.83 fold enrichment (6-mer frequency, TF over GST control) with HSF1; 1.57 fold enrichment (6-mer frequency, TF over GST control) with SPIC; 1.42 fold enrichment (6-mer frequency, TF over GST control) with ELF4; 1.39 fold enrichment (6-mer frequency, TF over GST control) in the test with ELK4. Besides, the binding signal is 1.42 fold enrichment (6-mer frequency, TF over GST control) with ETV2; 1.38 fold enrichment (6-mer frequency, TF over GST control) with ELF3; 1.26 fold enrichment (6-mer frequency, TF over GST control) with CRX; 1.38 fold enrichment (6-mer frequency, TF over GST control) with ETV1.
For TCACAC, the binding signal with FEV was 1.35 fold enrichment (6-mer frequency, TF over GST control); with ETV5, 1.31 fold enrichment (6-mer frequency, TF over GST control); with HSF1, 1.06 fold enrichment (6-mer frequency, TF over GST control); in the test with SPIC it was 1.24 fold enrichment (6-mer frequency, TF over GST control); in the test with ELF4, 1.36 fold enrichment (6-mer frequency, TF over GST control); in the test with ELK4 it was 1.31 fold enrichment (6-mer frequency, TF over GST control). Besides, the binding signal was 1.29 fold enrichment (6-mer frequency, TF over GST control) with ETV2; 1.19 fold enrichment (6-mer frequency, TF over GST control) with ELF3; 1.07 fold enrichment (6-mer frequency, TF over GST control) with CRX; 1.33 fold enrichment (6-mer frequency, TF over GST control) in the test with ETV1.
